In all, about 31,000 sequences went through this assay and about 1,400 (4.5%) were called active. The entries come from a sample that favours actives as a whole. Unmarked numbers belong to inactive results.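 Rule for the calls: active = median seed-adjusted z-score above 1 or below -1; inactive = the rest.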

The values below come from PubChem BioAssay AID1347426 (Functional Genomics Laboratory (NCATS/FGL), 2020).

The nature of this assay: Novel Modifiers of Survival Motor Neuron (SMN) Protein: Gene Identification via Genome-wide siRNA Screen.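 Note: luminescence tracks full-length SMN protein made from the SMN2 reporter.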 To be noted: HEK293T SMN2-luciferase reporter, siRNA knockdown, 72 h; actives lie on both sides. Put shortly:
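siRNA screen, 10418 genes ×3 siRNAs; 1 pmol/well, lipid reverse transfection into HEK293T SMN2-luc reporter line. 72 h, 37 °C, 5% CO2; ONE-Glo readout. Data: neg-ctrl normalized, log10, MAD; hit = MAD >1.0 or < -1.0.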
A general note: Reporter assays use an easily measured gene product as a stand-in for the process of interest.
GCUUAUCUCGGCAAUCAAATT against PAPPA2: the median seed-adjusted z-score is -0.173.

Take GUAGUGAAGUGUAUCCGGATT against ANXA6: the median seed-adjusted z-score is -1.01 (active). Under GAGUGACUGUAGAGCCUCATT against GCS1 stands 0.819; under GGGUUACCCUGGUCAUUAATT against ZNHIT2, -0.339; under GGAAGAGUCAUACAUCAAUTT against DDX55, 0.507. To CAACCUUAUUAUCAUUGAATT against SF3B3 belongs -2.53 (active); to GGGAUUCCAUUGACCAGAATT against PLCG2, 0; to GGCCCUUCAUCGAUAGCUATT against APEX2, -0.347. Under GUAAUGUUCUUAAACGAAUTT against PPP2R5C stands 1.14 (active). For AGAUCGACCAGAACGUGGATT against APOA4, the median seed-adjusted z-score was 0.195. To GGAGCUCACUGACGAGAAUTT against POLR2C belongs -2.95 (active); to GCCCGAUGCUUUCCACAUUTT against SLC5A9, 0.15; to CGAUUUGAAGGUCCAUAUATT against DNAJC2, -0.0357. Turning to GGAUAAUGAUCGCGAGGAATT against ALS2, the median seed-adjusted z-score is 0. Consider GACCAAAAGUGGAACUCCATT against PTPN23, for which the median seed-adjusted z-score is -0.0473.

Consider CCCUCUAACUGCUCGGAUATT against DNASE2, for which the median seed-adjusted z-score is -1.23 (active). GGGUUGGUGUGAUUGGAGUTT against LOC647743: the median seed-adjusted z-score was -0.203. Under CGAUCCUAUUCGAUGAGAATT against GRM5 stands -0.227; under CACUUGAUCUCUUAACCAUTT against 10-Sep, 0.571; under CCAAUAUUCGACUUGCGUATT against XPO1, 1.12 (active). To CCUCAGGGAAGUACCCAAATT against RNASE8 belongs 0.00771; to CCAUAUUAAUGUCCAUGAUTT against PCDHB7, 0.365.

As to GCAUCUACGAGUUCAUCAUTT against FOXG1, the median seed-adjusted z-score is 0.749. For the sequence CAUCUGAAGUGGUUAAGCATT against SLC25A26, the median seed-adjusted z-score is 0.0213. To GCAUAGCUCUCGAUAAGAATT against MYH4 belongs -1.8 (active); to GUCUCGAUGGAGCAAAGUATT against TCERG1, 0.415; to GGGAAGUGGUAAAUAAAGATT against MCM7, 0.0993. As to CAACUAAUUUCUAAUCGUUTT against ADAD1, the median seed-adjusted z-score is -0.0795.

In the case of GGCGAAUUCCAUACCGUUATT against NEK2, the median seed-adjusted z-score was -0.276. Under GCAUCCUCAUCAACCGCAATT against SAPS1 stands 1.16 (active); under CAUCUAGGAUUUUAAGGGATT against ASGR1, -0.128.

As to GUUUGUGACUGUAACCAUUTT against CTBP1, the median seed-adjusted z-score is 0.105.

Consider GAACCUCAGUUGAGUAUUUTT against RPE, for which the median seed-adjusted z-score is 0.616. With GGUGUCACCCUGUGAAUUUTT against MAP1S, the median seed-adjusted z-score is 0.0941.

CCACUACGGUGUUCAUGCATT against PPARD: the median seed-adjusted z-score was 0.0283. To GGAUGACAUGUCUAGCAUUTT against NXF1 belongs -4.46 (active); to AGGUCUGGACGACAACUAUTT against MST1, -1.47 (active). To AGAAAUGUCUUGUAGUGAATT against SYT14L belongs 0.2; to GAUGCCCAGUGUCCUGUUATT against PIF1, -0.0455. Under CCUAAAGCCUGAAGAAGAATT against TXNDC2 stands -1.29 (active); under CACAAGCAAGUUCAAAUAATT against FCRL4, -0.39; under GAAAUACUGCGGUAUAAAATT against SYTL2, 0.211. As for GGAGCUUCCCUAUAGUGAATT against HDAC3, the median seed-adjusted z-score was 0.579. To GCCGAAUUGUUUCUAGUUATT against PIN1 belongs 0.156. To AGCUUGAAAUCUCAUGGAATT against SPINK5L2 belongs 0.482. In the case of GAACCUCAAGAAUCGAACATT against REV1, the median seed-adjusted z-score is -0.294.

With GUAUGGAGAUCUCUACGGATT against RYR3, the median seed-adjusted z-score was 0. As to CAUGGGCUCUAUUACGCUUTT against SPEN, the median seed-adjusted z-score is -1.69 (active).

For GAACAUAUGUGAUGACCGUTT against CDH2, the median seed-adjusted z-score was -0.235. To CAGUCGAACCUUUCCCAGATT against MSRA belongs -0.0316; to GCAUCUCAUCGGAAGAGGATT against MAP3K12, -0.6. To AGUAUACGCUGCCCUCAUATT against RNASE3 belongs 0.588. Under GCUUCUCUUUGAAUACCCATT against KCNA2 stands -1.03 (active); under GCAUGGUAAUUUAUAGUUUTT against NGF, -0.325; under CGGUAUCAUUACUGGAUAATT against LNPEP, -0.386. For GUAUCUGACUGACAUCCUUTT against PLCH2, the median seed-adjusted z-score was 0.593. Under GGAUGUUUCCUACCUAUAUTT against FOLR1 stands -1.31 (active); under CAUCCUGUAUAAGUACUAUTT against RNF216, -0.246; under CGGGAUAAUUUUGACAAGATT against NXF2, -0.0513.

As for GCAACGAUCACCUAAAUUATT against NOP2, the median seed-adjusted z-score is 1.15 (active).

Turning to GACUUGCCCUUACUGCAAATT against RNF175, the median seed-adjusted z-score was 0.127. To GGAAACCUCUGGACCUCUATT against ARID1A belongs -1.14 (active). To AGAACAACCUGGACUAUAUTT against PPP5C belongs 0.473; to CCAUUUUAGCUCUAGAAGATT against GSTA4, -0.848. Under CACCGGAGGUUUAUCACAATT against AMDHD2 stands -0.0707; under GGAUCUUGAAUUCAACUAUTT against TLR8, 0; under CCCAAUCAAGUGUUACAAATT against JMJD1C, 0.0338. As to GAAGGGCCUUUUUAUCCAATT against MCTS1, the median seed-adjusted z-score was 0.116. GAACGAAAGGUCCUCAGUATT against SPATA21: the median seed-adjusted z-score is -1.03 (active). To CAUUGUCGUUGGUGCAGUATT against ADCY10 belongs -0.573. On to GUCACAAGAUGGUCAAAAATT against CTNND2, for which the median seed-adjusted z-score is -0.0491.

As to CCAUCAUGCUUGAUCGGGATT against SLC4A4, the median seed-adjusted z-score was 0.43. Under GCCUUACUCUGAUCUGGUATT against IL1RAP stands -0.23; under CUAUAGCUGUCUCCCAGAATT against PRICKLE2, -1.12 (active); under GGACGGAUCUCAAUCGAAATT against CPO, 0.0875. Regarding UCAGCUUCAGCUUAACUGATT against TUBA1B, the median seed-adjusted z-score is 0.0888. Take CUCUUUGACGUGUCUCAUATT against AMT: the median seed-adjusted z-score was -0.506. To CUCCUGAGAUAAUAAUGAATT against RFC3 belongs 0.733.

Turning to GUUACUCACAUUUUCUUUATT against AKR7A3, the median seed-adjusted z-score is 0.455. To GCCUUGUAAAAAUCAACUUTT against ZNF528 belongs -0.0746; to GAGUGAUAUGGAUAGUGAATT against TTC18, -1.15 (active); to CAGUGGAUAUCAAGCUUAATT against OPA1, -0.182. To CCACGUCUAAAGUCCGAAATT against KIF3C belongs 0.0126; to CAUUGUAGAUUACUCAGAATT against RHOT1, -0.189; to GAAAUGGACCAGACACUAATT against POU2F2, 0.163.

Turning to UGACCCAGAUUAUCGCCGATT against POLR2I, the median seed-adjusted z-score is -3.27 (active). Under GACAUCGCAUGGUACAAGATT against NFASC stands 0.594. In the case of GGAAGAUCCUCUACCAGAATT against LATS2, the median seed-adjusted z-score was -0.245.

On to GGAUCUAUCUCAUCAAACATT against NDUFC1, for which the median seed-adjusted z-score is 0. On to GACAGGACGUGAACAUGCATT against SLC22A18AS, for which the median seed-adjusted z-score is 0.0382. To GGGUUCACCUCAGAGAGCATT against DPF3 belongs 0.242. Turning to GAAGAAACCUUGACAAAAATT against KHDRBS3, the median seed-adjusted z-score is 0.0681. To GGACAUGAACCAUACGAAUTT against PRPF8 belongs -1.54 (active). To GGAAGUUCGCAGAAAAGUATT against PDIA5 belongs 0.989; to GUGUAGCACUGACCAAGAATT against RCAN3, 0.544.

Take GCUUUGAGGAAAAUCCGAATT against SLC26A3: the median seed-adjusted z-score was -0.506. Turning to GCAGUUCCCUUAGAGCUAGTT against MAP4, the median seed-adjusted z-score was 1.67 (active). To GCACAAGACGAACUCAGUATT against UBE2J2 belongs -0.341; to GGAAGAAUUCAAUACGGCATT against FOXJ2, -0.627. To GGAGUUGAUUUUAUGAUUATT against RAB30 belongs 0.395; to CCACCCUUCCGAGACAUGATT against TOP3B, -1.11 (active). As to CAUUCGUCGUAACUUUACATT against MIPEP, the median seed-adjusted z-score was -0.169.

For GAACUGUGAAUUAGAUGUATT against F9, the median seed-adjusted z-score is 0.332. Consider GUCACUAGCUUAUCUUGAATT against VEGFA, for which the median seed-adjusted z-score is 0.495. As to GAAUUGUACCUACUUCUGUTT against PTPLA, the median seed-adjusted z-score was 0.291.

Consider CCACCUUGCAGAAAACCGATT against ITPR3, for which the median seed-adjusted z-score was -1.28 (active). Under CAUCAGUCAUAAUGCCUAUTT against MAP1D stands 0.155. To CUCCAGAUAUAGACCUCAATT against TRIM22 belongs 0.363; to UGGUGUCAGUGGAUCGCUATT against GPR101, -0.265.
